Pf growth 48h = Primary qHTS for delayed death inhibitors of the malarial parasite plastid, 48 hour incubation | Potency, µM (top dose mostly 28.7 µM), for the others: top-dose activity change, negative = inhibition, actives largely listed as inhibitors | P. falciparum luciferase growth in erythrocytes, 48 h | actives 5.9% (n = 310,000) | AID 504832, 2011; note: potency is the fitted concentration of half-maximal effect; % is set by controls: 0 for no effect and ±100 for the full control effect
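Luminescence readout; reporter = integrated firefly luciferase in P. falciparum. RBC culture at 2% hematocrit, 0.1% parasitemia final, 37 C/5% CO2; decreased signal taken as growth inhibition.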
Pf growth 96h = Primary qHTS for delayed death inhibitors of the malarial parasite plastid, 96 hour incubation | P. falciparum luciferase reporter growth, 96 h | actives 6.9% (n = 320,000) | Potency, µM (top dose mostly 28.7 µM), for the others: top-dose activity change, negative = inhibition, actives largely listed as inhibitors; note: potency is the fitted concentration of half-maximal effect; % is set by controls: 0 for no effect and ±100 for the full control effect
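Plates of compound plus infected erythrocytes (2% hematocrit, 0.05% parasitemia final) incubate 96 hours, 37 C, 5% CO2. Detection reagent added; reduced luminescence from the parasites' luciferase reporter flags inhibition.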
Shiga inhibitor = A qHTS for Small Molecule Inhibitors of Shiga Toxin. Vero cells, Shiga toxin protein synthesis inhibition reporter. inhibition, % at 38.7 µM. actives 9.2% (n = 290,000). AID 2315, 2010; in the data active = inhibition mostly above about 28%, no sharp cut-off; inactive = mostly below about 43%; note: 0% is about no effect
CHX counter = Cycloheximide Counterscreen for Small Molecule Inhibitors of Shiga Toxin; AID 2314, 2010; cell reporter, cycloheximide protein synthesis inhibition counterscreen; actives 12% (n = 300,000); max response, %; in the data active = max response mostly above about 13%, no sharp cut-off; inactive = mostly below about 14%; note: read at 38.3 µM for the half of the compounds with a filed dose; 0% is about no effect
Sm TGR inh = qHTS Assay for the Inhibitors of Schistosoma Mansoni Peroxiredoxins. actives 3% (n = 360,000). AID 485364, 2010. Potency, µM (titrated, usually from 114 µM), for the others: at the highest dose activity change, negative = inhibition, most hits filed as inhibitors. Schistosoma mansoni thioredoxin glutathione reductase (TGR), Q962Y6. purified TGR, DTNB reduction, TNB absorbance 405 nm; note: potency is the fitted concentration of half-maximal effect; % is set by controls: 0 for no effect and ±100 for the full control effect; nearly all actives have a fitted effect of over 60% in size
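Kinetic colorimetric format: TGR-catalysed, NADPH-driven DTNB reduction monitored via TNB absorbance. Enzyme dispensed at 20 nM; compound exposure 15 min at room temperature before reaction start.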
NS1 function inh = qHTS Assay for Inhibitors of Influenza NS1 Protein Function. AID 2326, 2010. actives 0.4% (n = 270,000). Potency, µM (top dose mostly 46.1 µM), for the others: top-dose activity, positive = more growth; calls by dose curve; note: potency is the fitted concentration of half-maximal effect; actives are rising curves; nearly all actives have a fitted effect of over 50% in size
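Growth recovery, yeast-based: influenza A NS1 expressed in S. cerevisiae causes slow growth, and suppressors are detected by OD600. The parent strain without NS1 is used as positive control.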
* hit, by the source's call; i = inactive; ? = inconclusive; . = no result shown. Rows were chosen to be rich in hits. Some 21% of all compounds tested hit in one or more screens of this group. Unless noted, calls come from the whole dose curve; as a rule, active = well fitted curve in the direction sought with a large enough effect; inconclusive = small, poorly fitted or top-dose-only effect, or another doubt; inactive = no such curve, though single readings can be large; an effect the other way counts as inactive or inconclusive.

SMILES | Pf growth 48h | Pf growth 96h | Shiga inhibitor | CHX counter | Sm TGR inh | NS1 function inh
CC1=C(C(=O)NCc2ccc(Cl)cc2)C2(CCCCCC2)OC1=O | . | . | . | . | -15.9% | .
COC(=O)c1c(NC(=O)c2ccc(S(=O)(=O)N3CCOCC3)cc2)sc2c1CCN(C)C2 | 13.1µM* | ? | -6.4 | -2.1 | -1.1% | -9.5%
COc1ccc(N2CCN(C(=O)CN3CCSc4ccccc43)CC2)cc1 | . | . | . | . | 4.3% | .
Cc1nnc(SCc2cccc(Oc3ccccc3)c2)n1N | 16.4% | -3.6% | 5.0 | 20.7* | -4.4% | -5.3%
CC1(C)OC(=O)C(=NNc2ccc(Br)cc2)C(=O)O1 | -2.1% | -3.0% | 115.2* | 31.2* | -4.8% | -7.4%
Cc1cc2n(n1)CCCN2C(=O)Nc1ccccc1C(F)(F)F | . | . | . | . | -0.8% | .
CCOC(=O)N/N=C\c1cccc(OC)c1 | ? | 52.8% | 71.6* | 41.7* | 0.0% | 2.9%
O=[N+]([O-])c1ccc(C2CCCC/C2=N/OCc2ccc(F)cc2)c([N+](=O)[O-])c1 (centres undefined) | 11.7µM* | ? | 11.2 | 6.8 | -0.5% | -2.8%
CN(c1ccc(C(=O)Nc2ccc(CC#N)cc2)cc1)S(C)(=O)=O | 31.6% | 70.0% | 57.7* | 18.8 | 12.5% | .
O=C(CS(=O)(=O)c1cn(Cc2ccccc2Cl)c2ccccc12)N1CCOCC1 | -22.1% | 31.6% | -7.4 | -2.1 | -0.8% | -8.5%
CC(=O)Nc1ccc(NC(=O)Cc2ccc(-c3ccccc3)cc2)cc1 | 6.0% | -17.8% | 13.3 | 12.8 | 3.0% | 14.7%
COc1ccc(CNC(=O)C2CCN(S(=O)(=O)c3cccc4nonc34)CC2)cc1OC | . | . | . | . | 7.2% | .
CCC(=O)N1CCN(c2cc(C)ccc2C)CC1 | 4.3% | 10.2% | -10.4 | 4.0 | 2.2% | -8.5%
COc1ccc2oc(C(=O)N3CCN(S(=O)(=O)c4cccc([N+](=O)[O-])c4)CC3)c(C)c2c1 | ? | 8.28µM* | 5.5 | -2.2 | 1.1% | -2.7%
COc1ccc(C(c2nnnn2CC2CCCO2)N2CCN(c3ccc(F)cc3)CC2)cc1 (centres undefined) | ? | 8.28µM* | -10.8 | -7.3 | -24.3% | -11.1%
O=C(Nc1ccc(NC(=O)c2cccnc2)cc1)c1ccccc1 | 30.0% | -25.6% | 17.1 | 1.2 | -1.7% | 0.2%
COc1ccc(C(=O)Nn2c(SCC(=O)NCC3CCCO3)nc3ccccc3c2=O)cc1 (centres undefined) | -0.3% | . | -9.9 | -2.4 | 2.1% | -4.8%
O=C(Nc1nnc(C2CC2)s1)c1cccs1 | 110.1% | ? | 99.5* | 51.0* | -2.8% | -38.2%
COC(=O)c1ccc(COc2cccnc2[N+](=O)[O-])cc1 | 17.2% | 33.8% | 35.2* | 24.2* | 4.7% | -18.7%
Cn1c(SCC(=O)Nc2ccccc2F)nnc1-c1cccs1 | -3.4% | 34.0% | 43.4* | 26.0 | 9.8% | 6.3%
COc1ccc(N2CCN(C(=O)c3cn(Cc4ccccc4)nc3-c3cccnc3)CC2)cc1 | ? | 10.4µM* | . | . | 1.8% | .
Cc1cc(SCC(=O)NN)c2cc(Br)ccc2n1 | 14.7µM* | ? | 1.7 | -1.8 | -10.8% | -11.4%
c1ccc(Oc2cccc(OCCCCN3CCCC3)c2)cc1 | -14.4% | -81.7% | 8.3 | 1.3 | -5.6% | -7.2%
O=C(CSc1nnc(-c2ccncc2)n1Cc1ccco1)Nc1nccs1 | 13.7% | 7.38µM* | 1.1 | -2.3 | -22.5% | 2.7%
CCCC(=O)N(CCN(C(=O)CCC)c1ccccc1)c1ccccc1 | ? | ? | 11.4 | -1.3 | 0.6% | -6.9%
SMILES | Pf growth 48h | Pf growth 96h | Shiga inhibitor | CHX counter | Sm TGR inh | NS1 function inh
CSc1cccc(NC(=S)NCCCN2CCN(c3ccc(F)cc3)CC2)c1 | ? | 8.28µM* | -12.4 | -1.3 | -19.9% | 1.9%
COc1cc(C(CC(=O)Nc2ccccn2)N2Cc3ccccc3C2=O)cc(OC)c1OC (centres undefined) | ? | ? | 16.0 | -2.1 | -7.4% | 7.3%
COc1ccc(-c2nc3scc(CCNS(=O)(=O)c4ccc(C)cc4)n3n2)cc1 | . | . | . | . | -3.0% | .
CCOCCCNS(=O)(=O)c1ccc(NC(=O)CN2C(=O)c3ccccc3C2=O)cc1 | -5.1% | ? | -1.1 | 2.3 | 13.1% | 0.9%
CC(=O)N1CCC(=NNc2nc3ccccc3s2)CC1 | 30.5% | 15.9% | 91.4* | 45.2* | 9.5% | .
COc1cccc(-c2nc(CS(=O)(=O)CC(=O)Nc3ccccc3Cl)c(C)o2)c1 | 8.4% | -23.5% | 8.3 | 1.8 | ? | 13.4%
COc1ccccc1-c1cc(C(=O)N2CCCC2)no1 | 131.6% | ? | 84.4* | 33.7* | 8.5% | -27.2%
COCCCn1c2nc3ccccc3nc2c2c(=O)n(Cc3ccc(Cl)cc3)cnc21 | ? | 10.1% | -14.3 | -2.8 | 0.8% | -12.1%
CCN(CC)C(=O)c1ccc2c(c1)N(Cc1c(F)cccc1Cl)C(=O)c1ccccc1S2 | . | . | . | . | 3.0% | .
CNC(=O)c1cc(C(=O)c2ccccc2C(F)(F)F)c[nH]1 | -6.6% | 0.7% | -13.1 | -1.7 | 0.6% | 3.0%
COc1ccc(C(=O)COC(=O)COc2cc(C)cc(C)c2)cc1 | 22.7% | 5.4% | -7.2 | -2.0 | 3.6% | 4.7%
O=C(CCCn1c(SCC(=O)NCCc2ccccc2)nc2ccccc2c1=O)NCC1CCCO1 (centres undefined) | ? | -25.5% | -9.8 | -0.6 | -1.7% | .
COc1ccc(NS(=O)(=O)c2cccc(C(=O)NNC(=O)c3cncc(Br)c3)c2)cc1 | 4.0% | -3.2% | . | . | 3.4% | .
O=c1[nH]c(CN2CCN(S(=O)(=O)c3cccs3)CC2)nc2c(Br)cc(Br)cc12 | 0.9% | 8.6% | -4.7 | -1.4 | -1.6% | .
CCC(CC)C1C(C#N)=C(N)Oc2cc(C)oc(=O)c21 (centres undefined) | . | -12.9% | -13.0 | 1.3 | 0.0% | -5.9%
O=[N+]([O-])c1ccc(/C=N/N2CCN(c3ccncc3S(=O)(=O)N3CCCCC3)CC2)cc1 | ? | 4.15µM* | 1.0 | -1.1 | 0.0% | 9.8%
CN(Cc1ccccc1)S(=O)(=O)c1ccc(OCC(=O)NCc2ccncc2)cc1 | 4.65µM* | -3.2% | 2.4 | -0.5 | 1.6% | 1.0%
Cc1cccc2cc(CN(Cc3ccco3)C(=O)c3cccs3)c(=O)[nH]c12 | 10.4µM* | 9.28µM* | 17.4 | -3.2 | -25.9% | -9.6%
N#Cc1ccccc1CSc1nc(N)cc(N)n1 | -2.3% | -3.6% | -4.3 | -0.7 | 1.5% | 21.0%
Cc1nc(N)sc1C(=O)NN | 74.5% | 36.9% | 82.0* | 23.1* | 14.9% | -0.4%
O=C(NC(=S)Nc1cccc([N+](=O)[O-])c1)C1CCCC1 | 13.6% | -17.7% | 52.2* | 33.9* | -18.2% | -16.9%
Cc1ccccc1CNC(=O)CC1C(=O)NCCN1Cc1c(F)cccc1Cl (centres undefined) | 0.828µM* | 2.33µM* | -4.7 | -2.2 | 7.6% | 1.1%

Screens: PubChem BioAssay, National Center for Advancing Translational Sciences (NCATS)
